From PubChem BioAssay
FUS yeast rescue = qHTS for Suppressors of FUS Proteinopathy: Primary screen using FUS-linked yeast assay; Potency, µM (series often up to 76.6 µM), hits mostly activators; S. cerevisiae FUS-expressing, growth rescue, OD600, 24 h; 0.24% of 390,000 active;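 note: plate controls were DMSO vehicle for no effect and reference control for full effect; nearly all actives have a fitted effect of over 55% in size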
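Yeast expressing FUS under galactose induction, OD 0.005 in 2% galactose medium; compounds in a dilution series, 24 h at 30C. Growth rescue by absorbance at 600 nm; CP55940 positive control, DMSO negative.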
aSyn rescue = qHTS of alpha-syn Inhibitors | AID 652106, 2013 | Potency, µM (highest dose often 46.1 µM), inactives show at the top dose growth rescue (activation), actives largely listed as activators | Yeast expressing alpha-synuclein, growth rescue, BacTiter-Glo, 24 h | 0.14% of 370,000 active; note: % of control where 0% means no effect; nearly all actives have a fitted effect of over 65% in size
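Readout is rescue of growth in alpha-synuclein-expressing yeast, so inhibitors of toxicity appear as activators. Growth after 24 hr at 30 deg C in galactose medium is quantified by luminescence.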
Mito fusion act = qHTS Assay for Small Molecule Inhibitors of Mitochondrial Division or Activators of Mitochondrial Fusion; S. cerevisiae fusion-defective mutant growth rescue, CellTiterGlo 48 h; Potency, µM (titrated, usually from 46.1 µM), without a hit: top-dose growth rescue (activation), most hits filed as activators; 0.23% of 320,000 active; note: % of control where 0% means no effect; nearly all actives have a fitted effect of over 45% in size
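Read-out: ATP-based luminescence (CellTiterGlo, 10 min ambient) reporting growth of fusion-defective ts yeast after 48 hours at 37C on glycerol/ethanol YPEG medium in the presence of compound.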
TDP43 rescue = qHTS of TDP-43 Inhibitors; TDP-43 expressing yeast growth rescue, BacTiter-Glo, 24 h; Potency, µM (top dose mostly 46.1 µM), without a hit: top-dose growth rescue (activation), usual class: activators; 1.8% of 410,000 active; AID 652104, 2013; note: % of control where 0% means no effect; nearly all actives have a fitted effect of over 50% in size
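Cell-based yeast growth screen: TDP-43 expression induced in galactose, inoculum OD600=0.02 after raffinose pregrowth to mid-log. Read-out BacTiter-Glo luminescence at 24 hr, 30 deg C; inhibition of toxicity seen as signal increase.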
Abeta yeast res = qHTS for compounds that reverse cellular toxicity of Amyloid beta (A-beta) peptide in yeast: Primary Screen | yeast expressing A-beta42, growth rescue, OD600, 48 h; response scale: 0% DMSO, 100% iron-clioquinol control | Potency, µM (highest dose often 46.1 µM), usual class: activators | 0.063% of 410,000 active | AID 1347071, 2019; note: nearly all actives have a fitted effect of over 55% in size
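Yeast A-beta toxicity model in growth medium with pinned compounds, 48 h at 30 C; growth read as absorbance at 600 nm. Normalized to FeCl3/clioquinol equimolar mix (positive) and DMSO (negative).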
An asterisk follows results filed as active; [ ] = dose if it differs, or a comment. Only some compounds are listed: those with a hit (about 2.2% of all), similar ones and a draw of the others. Calls come from the whole dose curve; as a rule, active = well fitted curve in the direction sought with a large enough effect; inconclusive = small, poorly fitted or top-dose-only effect, or another doubt; inactive = no such curve, though single readings can be large; an effect the other way counts as inactive or inconclusive. Potency is the fitted concentration of half-maximal effect.

Screening CCc1nnc(NC(=O)c2ccc(S(=O)(=O)N3CCCC(C)C3)cc2)o1 (configuration not stated) returned FUS yeast rescue inactive, aSyn rescue 22µM*, Mito fusion act -3%, TDP43 rescue inconclusive and Abeta yeast res inconclusive.
`COC(=O)c1cccc(CN2C(=O)SC(Nc3ccc(Br)cc3)C2=O)c1` (configuration not stated) gave FUS yeast rescue inconclusive, TDP43 rescue 16µM* and Abeta yeast res inactive.
`O=C(CSc1ccccc1)NC1CCCCN(Cc2cccc(Cl)c2)C1=O` (configuration not stated) gave FUS yeast rescue inactive.
Screening C/C=C/c1cc(OC)c2c(c1)[C@H](C)[C@@H](c1ccc(O)c(OC)c1)O2 returned FUS yeast rescue inactive, aSyn rescue 7.9µM*, TDP43 rescue 28% and Abeta yeast res inactive.
Screening COc1n[nH]c(C(=O)Nc2cc(F)ccc2C)c1[N+](=O)[O-] returned aSyn rescue -10%, Mito fusion act 7.1µM*, TDP43 rescue -28% and Abeta yeast res inactive.
Cc1nn(C(C)C(=O)N2CCN(c3ccccn3)CC2)c(=O)c2cc3occc3n12 (configuration not stated) was read as FUS yeast rescue inactive, aSyn rescue -3%, Mito fusion act -2%, TDP43 rescue 3% and Abeta yeast res inactive.
For Cc1ccc(N2CN(CCc3ccccc3)CNC2=S)cc1 the results were FUS yeast rescue inactive, aSyn rescue 0%, Mito fusion act 2%, TDP43 rescue 19% and Abeta yeast res 11µM*.
`Fc1cccc(Cc2c(-c3ccccc3)nc3c4ccccc4ccn23)c1` gave FUS yeast rescue inactive, aSyn rescue -5%, TDP43 rescue 14µM* and Abeta yeast res inactive.
For Cc1c(Cl)cccc1-n1c(SCC(=O)NCc2ccccc2)nc2n[nH]c(C)c2c1=N the results were FUS yeast rescue inactive, TDP43 rescue -10% and Abeta yeast res inactive.
`CC(C)(C)NC(=S)Nc1ccc(Br)cc1` gave FUS yeast rescue inactive, aSyn rescue -18%, Mito fusion act -5%, TDP43 rescue 16µM* and Abeta yeast res inactive.
`Cc1c(C(=O)NCc2ccccc2Cl)sc2ncnc(N(C)C3CCCCC3)c12` gave FUS yeast rescue inactive, TDP43 rescue inconclusive and Abeta yeast res inactive.
Screening COCCn1c(SCc2cccc([N+](=O)[O-])c2)nc2ccccc2c1=O returned FUS yeast rescue inactive, aSyn rescue 2%, Mito fusion act 12%, TDP43 rescue 18µM* and Abeta yeast res inactive.
`Cc1nc2ccc(NC(=O)c3ccccc3)cc2c(=O)n1Cc1ccc(F)cc1` gave FUS yeast rescue inactive, aSyn rescue 6%, TDP43 rescue 26% and Abeta yeast res inactive.
`O=C(CSCc1ccccc1Cl)N1CCN(c2ccc(Cl)cc2)CC1` gave FUS yeast rescue inconclusive, TDP43 rescue 16µM* and Abeta yeast res inactive.
O=C(Nc1nc(-c2cccs2)c(-c2cccs2)s1)C1CCCC1 was read as aSyn rescue -5%, Mito fusion act inconclusive, TDP43 rescue 14µM* and Abeta yeast res inactive.
COc1cc2c(NC3CCN(C)CC3)nc(N3CCCCC3)nc2cc1OCCCN(C)C was read as aSyn rescue 1%.
For Cn1c(SCC(=O)c2ccc3c(c2)NC(=O)CO3)nc2ccccc21 the results were FUS yeast rescue inactive, aSyn rescue 2%, Mito fusion act 0%, TDP43 rescue -5%[0.397 µM] and Abeta yeast res inactive.
`COc1ccc(-c2nc3ccccc3c(=O)n2O)cc1` gave FUS yeast rescue inactive, aSyn rescue 32µM*, Mito fusion act -9%, TDP43 rescue -45% and Abeta yeast res inactive.
For COCc1ccc(C(=O)N2CCCC(C(=O)c3cc(F)ccc3F)C2)s1 (configuration not stated) the results were FUS yeast rescue inactive, aSyn rescue -4%, Mito fusion act -3%, TDP43 rescue 11µM* and Abeta yeast res inactive.
Screening O=C(COC(=O)c1cccs1)Nc1ccccc1[N+](=O)[O-] returned FUS yeast rescue inactive, aSyn rescue -12%, Mito fusion act -1%, TDP43 rescue 5% and Abeta yeast res inconclusive.
Screening CCCn1c(SCC(=O)c2ccc3c(c2)NC(=O)CO3)nc2ccccc21 returned FUS yeast rescue inactive, aSyn rescue -1%, Mito fusion act -6%, TDP43 rescue 14µM* and Abeta yeast res inactive.
NC(=O)c1ccccc1N/C=C/C(=O)c1ccc(F)cc1 was read as FUS yeast rescue inactive, aSyn rescue 7%, Mito fusion act 0%, TDP43 rescue inconclusive and Abeta yeast res inactive.
Screening CCS(=O)(=O)N1CCc2cc(C(=O)Nc3cccc(C(C)=O)c3)ccc21 returned FUS yeast rescue inactive, TDP43 rescue -11% and Abeta yeast res inactive.
For Fc1ccc(C(Nc2ccccn2)c2c[nH]c3ccccc23)cc1 (configuration not stated) the results were FUS yeast rescue inactive, aSyn rescue inconclusive, Mito fusion act 3%, TDP43 rescue 20µM* and Abeta yeast res inconclusive.
COc1ccc(S(=O)(=O)c2cc3cc(OC)ccc3oc2=O)cc1 was read as FUS yeast rescue inactive, TDP43 rescue 19% and Abeta yeast res inactive.
For CCc1ccc(OC)c(-c2csc(N)n2)c1 the results were FUS yeast rescue inactive, aSyn rescue -23%, Mito fusion act inconclusive, TDP43 rescue 16% and Abeta yeast res inactive.
COc1cc(NC(=O)CSc2nc3nc(C)c(Cc4ccc(C)cc4)c(C)n3n2)cc(OC)c1 was read as FUS yeast rescue 32µM*, TDP43 rescue 20% and Abeta yeast res inactive.
Nc1ccc(CNC(=O)OCC2c3ccccc3-c3ccccc32)cc1 was read as FUS yeast rescue inconclusive, aSyn rescue 8%, TDP43 rescue 14µM* and Abeta yeast res inactive.
ON=C1c2ccccc2-c2ccc(Br)cc21 was read as aSyn rescue -8%, TDP43 rescue 3.2µM* and Abeta yeast res inactive.
COc1ccc(OCCCC(=O)Nc2nc(-c3ccccn3)cs2)cc1 was read as FUS yeast rescue inactive, aSyn rescue 2%, Mito fusion act -5%, TDP43 rescue 11µM* and Abeta yeast res inconclusive.
`Cc1cc(OCC(=O)N(Cc2ccc(N(C)C)cc2)C2CCS(=O)(=O)C2)cc(C)c1Cl` (configuration not stated) gave FUS yeast rescue inconclusive, TDP43 rescue -2% and Abeta yeast res inactive.
CC(=O)c1ccc(NC(=O)c2cc3sccc3n2Cc2ccc(Cl)cc2)cc1 was read as FUS yeast rescue inactive, TDP43 rescue 8% and Abeta yeast res inactive.
